This is an account of results in PubChem BioAssay (EPA / NIEHS).

Activity calls are given as the source filed them. The calls were made as follows: active = hit-call score of the fitted dose curve at least 0.9, where 1 is the maximum; inactive = score below 0.9.

Holding throughout (settings): mRNA level, 48 h; actives raise or lower the signal
Read-out in assay [1]: adenosine kinase (ADK) gene, ADK (gene 132)
The experiment in a line: LTEA_HepaRG_ADK: Life Technologies and Expression Analysis (LTEA) Assay for adenosine kinase (ADK) gene using HepaRG (AID 2283471). A digest of the protocol:
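Read-out is ADK transcript level measured by qRT-PCR and normalised to three housekeeping genes. Cells are human HepaRG, dosed for 48 h at up to 100 uM in 0.5% DMSO. Gain or loss of signal is fitted against DMSO controls.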

Read-out in assay [2]: Alpha-fetoprotein (AFP) gene, AFP (gene 174)
The assay can be described thus: LTEA_HepaRG_AFP: Life Technologies and Expression Analysis (LTEA) Assay for Alpha-fetoprotein (AFP) gene using HepaRG (AID 2283472). A digest of the protocol: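 AFP transcript measured by TaqMan qRT-PCR with three housekeeping genes for normalization, after 48 h chemical treatment of HepaRG cells (top 100 uM, half-log steps, 0.5% DMSO). Gain or loss fitted against vehicle.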

Read-out in a further assay: BCL2L11 (gene 10018)
The assay can be described thus: LTEA_HepaRG_BCL2L11: Life Technologies and Expression Analysis (LTEA) Assay for Bcl-2 (BCL2L11) gene using HepaRG (AID 2283473). A digest of the protocol: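 Differentiated human HepaRG cells were exposed 48 h in serum-free induction medium to eight half-log concentrations up to 100 uM in 0.5% DMSO, in duplicate. BCL2L11 mRNA was quantified by TaqMan qRT-PCR, normalized to ACTB, GAPDH and POLR2A; induction or repression fitted versus DMSO.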

Read-out in assay [3]: Apolipoprotein A-V (APOA5) gene, APOA5 (gene 116519)
The experiment in a line: LTEA_HepaRG_APOA5: Life Technologies and Expression Analysis (LTEA) Assay for Apolipoprotein A-V (APOA5) gene using HepaRG (AID 2283474). A digest of the protocol: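 Differentiated HepaRG cells in serum-free induction medium, exposed 48 h in duplicate to eight half-log concentrations topping at 100 uM (0.5% DMSO). APOA5 mRNA by Fluidigm TaqMan qRT-PCR, normalized to ACTB, GAPDH and POLR2A; bidirectional fit versus DMSO.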

Read-out in assay [4]: Apoptosis regulator Bcl-2 (Homo sapiens) (UniProt P10415)
The assay can be described thus: LTEA_HepaRG_BCL2: Life Technologies and Expression Analysis (LTEA) Assay for Bcl-2 gene using HepaRG (AID 2283475). The essentials:
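qRT-PCR of BCL2 transcript, normalized to three housekeeping genes (ACTB, GAPDH, POLR2A), after 48 h chemical exposure of HepaRG cells; concentrations top 100 uM with half-log dilutions, 0.5% DMSO vehicle, duplicates; changes up or down fitted relative to vehicle.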

Read-out in assay [5]: Bcl-2 (BID) gene, BID (gene 637)
The assay can be described thus: LTEA_HepaRG_BID: Life Technologies and Expression Analysis (LTEA) Assay for Bcl-2 (BID) gene using HepaRG (AID 2283476). The essentials: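 Duplicate 48 h treatments of HepaRG cells in serum-free induction medium spanned 100 uM downward in half-log steps, 0.5% DMSO. Transcript change quantified by qRT-PCR against three housekeeping genes, fitted up or down versus DMSO.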

Read-out in the next assay: Caspase-3 (Homo sapiens) (UniProt P42574)
The assay can be described thus: LTEA_HepaRG_CASP3: Life Technologies and Expression Analysis (LTEA) Assay for cysteine-aspartic acid protease (CASP3) using HepaRG (AID 2283477). The essentials:
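Differentiated HepaRG cells, plated 48 h, were treated in duplicate in serum-free induction medium for 48 h with eight half-log concentrations up to 100 uM in 0.5% DMSO. CASP3 mRNA measured by qRT-PCR, normalized to ACTB, GAPDH, POLR2A.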

Read-out in assay [6]: Cytochrome P450 (CYP24A1), CYP24A1 (gene 1591)
The assay can be described thus: LTEA_HepaRG_CYP24A1: Life Technologies and Expression Analysis (LTEA) Assay for Cytochrome P450 (CYP24A1) using HepaRG (AID 2283478). The essentials: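 HepaRG cells plated 48 h, then exposed in duplicate in serum-free induction medium for 48 h to 8-point half-log series from 100 uM in 0.5% DMSO. CYP24A1 mRNA by Fluidigm qRT-PCR, normalized to ACTB, GAPDH, POLR2A; bidirectional fit versus DMSO.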

Read-out in assay [7]: Cytochrome P450 (CYP1A2), CYP1A2 (gene 1544)
The experiment in a line: LTEA_HepaRG_CYP1A2: Life Technologies and Expression Analysis (LTEA) Assay for Cytochrome P450 (CYP1A2) using HepaRG (AID 2283479). The essentials:
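Differentiated human HepaRG cells in serum-free induction medium exposed 48 hours in duplicate to 8 half-log concentrations from 100 uM, 0.5% DMSO. CYP1A2 mRNA quantified by qRT-PCR, normalized to ACTB, GAPDH and POLR2A; bidirectional fitting versus DMSO.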

Read-out in assay [8]: cysteine-aspartic acid protease (CASP8), CASP8 (gene 841)
The assay can be described thus: LTEA_HepaRG_CASP8: Life Technologies and Expression Analysis (LTEA) Assay for cysteine-aspartic acid protease (CASP8) using HepaRG (AID 2283480). A digest of the protocol: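 qRT-PCR readout of CASP8 mRNA, normalized to three housekeeping genes, after 48 h chemical exposure of HepaRG cells; 8-point half-log series, top 100 uM, 0.5% DMSO vehicle. Bidirectional curve fitting against DMSO baseline.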

Read-out in assay [9]: Cytochrome P450 (CYP2B6), CYP2B6 (gene 1555)
The experiment in a line: LTEA_HepaRG_CYP2B6: Life Technologies and Expression Analysis (LTEA) Assay for Cytochrome P450 (CYP2B6) using HepaRG (AID 2283481). The essentials:
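Differentiated human HepaRG cells in serum-free induction medium, dosed in duplicate for 48 h over 8 half-log concentrations topping at 100 uM (0.5% DMSO). CYP2B6 mRNA measured by TaqMan qRT-PCR, normalized to ACTB, GAPDH, POLR2A; bidirectional fit versus DMSO.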

Read-out in assay [10]: Cytochrome P450 2C19 (Homo sapiens) (UniProt P33261)
The assay can be described thus: LTEA_HepaRG_CYP2C19: Life Technologies and Expression Analysis (LTEA) Assay for CYP2C19 using HepaRG (AID 2283482). A digest of the protocol:
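Differentiated HepaRG cells in serum-free induction medium exposed 48 h in duplicate, 8 concentrations from 100 uM by half-log steps in 0.5% DMSO. CYP2C19 mRNA measured by TaqMan qRT-PCR, normalized to ACTB, GAPDH, POLR2A. Bidirectional fit versus DMSO.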

Read-out in the next assay: CYP2C8 (gene 1558)
The experiment in a line: LTEA_HepaRG_CYP2C8: Life Technologies and Expression Analysis (LTEA) Assay for CYP2C8 using HepaRG (AID 2283483). A digest of the protocol: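 HepaRG (human liver line), 48 h chemical exposure, 8-pt half-log series from 100 uM, 0.5% DMSO vehicle. Readout: CYP2C8 transcript by qRT-PCR, housekeeping-normalized. Bidirectional fit vs DMSO baseline.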

Read-out in the next assay: CYP2C9 (gene 1559)
The assay can be described thus: LTEA_HepaRG_CYP2C9: Life Technologies and Expression Analysis (LTEA) Assay for CYP2C9 using HepaRG (AID 2283484). The essentials: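 HepaRG, 48 h dosing, 8-pt half-log series, top 100 uM, 0.5% DMSO vehicle. Read-out: CYP2C9 transcript by TaqMan qRT-PCR, housekeeping-normalized (ACTB/GAPDH/POLR2A). Gain or loss fitted vs DMSO baseline.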

Read-out in the next assay: CYP2E1 (gene 1571)
The experiment in a line: LTEA_HepaRG_CYP2E1: Life Technologies and Expression Analysis (LTEA) Assay for CYP2E1 using HepaRG (AID 2283485). A digest of the protocol:
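CYP2E1 transcript measured by Fluidigm qRT-PCR against three housekeeping genes in human HepaRG cells treated 48 h (top 100 uM, half-log steps, 0.5% DMSO vehicle). Gain or loss fitted relative to DMSO baseline.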

Read-out in a further assay: CYP4A11 (gene 1579)
The assay can be described thus: LTEA_HepaRG_CYP4A11: Life Technologies and Expression Analysis (LTEA) Assay for CYP4A11 using HepaRG (AID 2283486). The essentials: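 Differentiated HepaRG cells, 48 h after plating, exposed in duplicate for 48 h to 8 half-log concentrations up to 100 uM in 0.5% DMSO in serum-free induction medium. CYP4A11 mRNA measured by TaqMan qRT-PCR, normalized to ACTB, GAPDH and POLR2A.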

Read-out in assay [11]: Cytochrome P450 3A4 (Homo sapiens) (UniProt P08684)
The assay can be described thus: LTEA_HepaRG_CYP3A4: Life Technologies and Expression Analysis (LTEA) Assay for CYP3A4 using HepaRG (AID 2283487). A digest of the protocol:
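HepaRG, 48 h exposure, 8-pt CRC from 100 uM (half-log), 0.5% DMSO, duplicates; serum-free induction medium. Readout: CYP3A4 mRNA, qRT-PCR, ACTB/GAPDH/POLR2A normalization. Bidirectional fit vs DMSO.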

Read-out in assay [12]: DNA damage-inducible transcript 3 (DDIT3), DDIT3 (gene 1649)
The assay can be described thus: LTEA_HepaRG_DDIT3: Life Technologies and Expression Analysis (LTEA) Assay for DNA damage-inducible transcript 3 (DDIT3) using HepaRG (AID 2283488). The essentials: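 DDIT3 transcript was quantified by qRT-PCR with ACTB/GAPDH/POLR2A normalization after 48 h chemical treatment of differentiated HepaRG cells in 0.5% DMSO. Dosing was eight-point, half-log, top 100 uM, duplicate wells. Curves fitted bidirectionally versus DMSO.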

Read-out in assay [13]: Pro-epidermal growth factor (Homo sapiens) (UniProt P01133)
The experiment in a line: LTEA_HepaRG_EGF: Life Technologies and Expression Analysis (LTEA) Assay for Epidermal growth factor (EGF) using HepaRG (AID 2283489). The essentials: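 HepaRG cells (~100,000/well, 48 h pre-culture) exposed in duplicate for 48 h in serum-free induction medium to 8 half-log concentrations up to 100 uM in 0.5% DMSO. EGF mRNA by qRT-PCR, normalized to ACTB/GAPDH/POLR2A; bidirectional fit versus DMSO.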

Read-out in assay [14]: Early growth response protein 1 (EGR1) transcription factor, EGR1 (gene 1958)
The experiment in a line: LTEA_HepaRG_EGR1: Life Technologies and Expression Analysis (LTEA) Assay for Early growth response protein 1 (EGR1) transcription factor using HepaRG (AID 2283490). The essentials:
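HepaRG, 48 h exposure, 8-pt half-log series from 100 uM, 0.5% DMSO vehicle; EGR1 transcript by TaqMan qRT-PCR (Fluidigm array), housekeeping-normalized; bidirectional fit relative to DMSO baseline.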

Sequence of Cytochrome P450 3A4 (Homo sapiens) (P08684 whole entry, looked up): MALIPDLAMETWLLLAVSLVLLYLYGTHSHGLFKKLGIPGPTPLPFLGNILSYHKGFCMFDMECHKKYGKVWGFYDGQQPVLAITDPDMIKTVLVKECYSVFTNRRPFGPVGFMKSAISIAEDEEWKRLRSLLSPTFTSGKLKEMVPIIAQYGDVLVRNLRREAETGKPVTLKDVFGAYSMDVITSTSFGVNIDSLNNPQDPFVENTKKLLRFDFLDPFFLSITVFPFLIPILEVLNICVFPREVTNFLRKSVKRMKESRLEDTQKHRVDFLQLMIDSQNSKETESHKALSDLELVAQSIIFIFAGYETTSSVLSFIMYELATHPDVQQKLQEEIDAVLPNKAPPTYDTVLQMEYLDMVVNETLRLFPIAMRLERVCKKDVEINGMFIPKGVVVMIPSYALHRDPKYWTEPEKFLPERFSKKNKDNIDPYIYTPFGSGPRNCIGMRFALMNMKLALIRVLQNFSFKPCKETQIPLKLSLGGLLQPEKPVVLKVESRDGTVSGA
Sequence of Cytochrome P450 2C19 (Homo sapiens) (P33261 whole entry, looked up): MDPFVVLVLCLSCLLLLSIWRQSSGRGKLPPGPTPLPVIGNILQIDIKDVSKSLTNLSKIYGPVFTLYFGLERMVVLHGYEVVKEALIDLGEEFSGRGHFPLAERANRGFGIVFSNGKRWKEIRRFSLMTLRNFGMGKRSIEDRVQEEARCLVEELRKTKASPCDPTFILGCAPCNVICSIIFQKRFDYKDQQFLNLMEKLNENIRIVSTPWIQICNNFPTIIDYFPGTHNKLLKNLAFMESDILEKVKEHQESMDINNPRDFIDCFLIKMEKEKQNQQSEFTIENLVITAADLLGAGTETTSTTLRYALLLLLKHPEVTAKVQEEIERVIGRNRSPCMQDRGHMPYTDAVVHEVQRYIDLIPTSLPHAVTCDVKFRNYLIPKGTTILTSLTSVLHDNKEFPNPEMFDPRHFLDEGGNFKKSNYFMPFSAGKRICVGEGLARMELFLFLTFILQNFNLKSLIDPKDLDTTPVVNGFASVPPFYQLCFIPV
Sequence of Apoptosis regulator Bcl-2 (Homo sapiens) (P10415 whole entry, looked up): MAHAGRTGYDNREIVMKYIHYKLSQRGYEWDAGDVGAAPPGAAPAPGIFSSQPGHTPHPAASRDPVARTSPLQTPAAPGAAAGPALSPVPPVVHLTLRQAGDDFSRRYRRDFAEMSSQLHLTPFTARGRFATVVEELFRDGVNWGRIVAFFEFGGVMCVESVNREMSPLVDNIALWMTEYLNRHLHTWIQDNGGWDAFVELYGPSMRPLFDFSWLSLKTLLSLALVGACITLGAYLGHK
Sequence of Caspase-3 (Homo sapiens) (P42574 whole entry, looked up): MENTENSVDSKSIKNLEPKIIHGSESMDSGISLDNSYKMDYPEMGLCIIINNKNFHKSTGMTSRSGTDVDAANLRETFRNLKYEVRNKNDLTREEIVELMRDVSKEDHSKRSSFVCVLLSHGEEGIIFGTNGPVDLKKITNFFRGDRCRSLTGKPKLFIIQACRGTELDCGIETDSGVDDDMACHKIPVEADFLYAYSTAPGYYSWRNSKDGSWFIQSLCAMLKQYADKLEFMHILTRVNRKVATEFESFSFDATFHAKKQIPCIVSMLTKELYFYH

Usually AC50 stands for the concentration giving half of the maximal activity seen. With `c1ccc2cc3c(ccc4ccccc43)cc2c1`, the call (in assay [1]; in assay [4]; in assay [5]; with Caspase-3 (Homo sapiens); in [6]; in assay [8]) was inactive. Also, in [13], the result was inactive. The AC50 in assay [2] was 25.9 µM (active); with BCL2L11 (gene 10018), 7.02 µM (active); in [3], 15.9 µM (active); in assay [7] it was 1.99 µM (active); in assay [9], 9.39 µM (active); in assay [10], 15.2 µM (active). Also, the AC50 with CYP2C8 (gene 1558) was 13.7 µM (active); with CYP2C9 (gene 1559) it was 11.8 µM (active); in the assay with CYP2E1 (gene 1571), 22.3 µM (active); with CYP4A11 (gene 1579), 32.8 µM (active); in assay [11] it was 3.99 µM (active); in assay [12] it was 17.7 µM (active). The AC50 in [14] was 27.9 µM (active).
For the molecule `C=C(C)C(=O)OCCC(F)(F)C(F)(F)C(F)(F)C(F)(F)C(F)(F)C(F)(F)F`, the molecule was classed as inactive (in assay [1]; in assay [2]; with BCL2L11 (gene 10018); in assay [3]; in [4]; in [5]). Also, the molecule was classed as inactive (with Caspase-3 (Homo sapiens); in assay [6]; in [7]; in [8]; in assay [10]; with CYP2C8 (gene 1558)). The call (in the assay with CYP2C9 (gene 1559); with CYP4A11 (gene 1579); in assay [11]; in assay [12]; in assay [13]; in assay [14]) was inactive. The values for the AC50 (in assay [9]; with CYP2E1 (gene 1571)) were 11.8 µM (active) and 20.1 µM (active), respectively.
Consider `CCCOc1sc(C(=O)N2CCC(c3cc(CN)ccc3F)CC2)c(C)c1Br`, for which the molecule was called inactive (in assay [1]; in assay [2]; with BCL2L11 (gene 10018); in assay [3]; in assay [4]; in the assay with Caspase-3 (Homo sapiens)). Further, the outcome (in [6]; in assay [7]; in assay [8]; in assay [10]; in the assay with CYP2C8 (gene 1558); in the assay with CYP2C9 (gene 1559)) was inactive. Moreover, the outcome (with CYP2E1 (gene 1571); with CYP4A11 (gene 1579); in assay [11]; in assay [12]; in [13]; in assay [14]) was inactive. Besides, the AC50 was 0.0539 µM (active) in assay [5] and 1.96 µM (active) in assay [9].
